AmpC det inh = blocks E. coli AmpC beta-lactamase in presence of detergent; P00811; purified AmpC, nitrocefin hydrolysis with detergent; Potency, µM (series often up to 28.7 µM), for the others: at the highest dose activity change, negative = inhibition; 71,000 compounds, 0.09% hits; active means well fitted curve in the direction sought with a large enough effect; inconclusive means small, poorly fitted or top-dose-only effect; further: on the % scale 0 is the no-effect control and ±100 the full control effect
Target sequence (P00811 whole entry, looked up): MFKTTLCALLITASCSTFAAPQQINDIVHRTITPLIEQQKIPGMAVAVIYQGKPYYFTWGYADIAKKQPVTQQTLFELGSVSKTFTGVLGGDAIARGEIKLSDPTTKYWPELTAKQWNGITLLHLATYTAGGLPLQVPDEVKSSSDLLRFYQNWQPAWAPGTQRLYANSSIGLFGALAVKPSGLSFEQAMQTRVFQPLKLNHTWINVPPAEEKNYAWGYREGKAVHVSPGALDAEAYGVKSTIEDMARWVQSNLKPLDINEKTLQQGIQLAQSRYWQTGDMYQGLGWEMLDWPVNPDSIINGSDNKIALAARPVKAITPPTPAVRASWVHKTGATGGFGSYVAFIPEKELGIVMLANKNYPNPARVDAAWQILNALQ
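E. coli AmpC (5.3 nM) in 20 mM phosphate pH 7.0 with 0.01% Triton X-100, preincubated 15 min RT with compound; nitrocefin (2 uL of 800 uM stock) hydrolysis followed by 480 nm absorbance every 20 s over 4 min.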
AmpC nodet inh = blocks E. coli AmpC beta-lactamase in absence of detergent | P00811 | 71,000 compounds, 1.8% hits | AmpC nitrocefin hydrolysis, absorbance 480 nm, no detergent | Potency, µM (titrated, usually from 28.7 µM), for the others: at the highest dose activity change, negative = inhibition | AID 585; further: % of control where 0% means no effect
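AmpC in 20 mM phosphate buffer pH 7.0 was preincubated 15 min at room temperature with compounds. Nitrocefin (800 uM stock) was then added and hydrolysis followed at 480 nm every 20 s for 4 min.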
Anthrax LT inh = inhibitors of anthrax lethal toxin internalization | Potency, µM (titrated, usually from 40 µM), without a hit: top-dose activity change, negative = inhibition, actives largely listed as inhibitors | 70,000 compounds, 0.67% hits | Cells, anthrax lethal toxin internalization, FRET ratio (460/530); further: on the % scale 0 is the no-effect control and ±100 the full control effect; nearly all actives have a fitted effect of over 50% in size
Prx2 Sm inh = Schistosoma mansoni Prx2 inhibition; 65,000 compounds, 0.07% hits; S. mansoni Prx2 activity coupled to TGR/GSH (TGR is thioredoxin glutathione reductase), NADPH fluorescence loss, qHTS; Potency, µM
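Purified S. mansoni TGR and Prx2 in pH 7.4 phosphate buffer with EDTA and Tween-20 were preincubated with compounds for 15 min. Further NADPH/GSH was added, then a 2.5 mM H2O2 aliquot initiated turnover, followed kinetically by NADPH fluorescence.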
* marks the source's active call; other numbers are inactive results; ? = inconclusive; / = no result shown; ! = a repeat was not active; [ ] = remark or other dose. This is a sample that favours compounds with a hit; in the whole collection about 2.4% have one here. Unless noted, the call rests on the fitted dose curve. Potency means the concentration at half of the fitted maximal effect.

SMILES | AmpC det inh | AmpC nodet inh | Anthrax LT inh | Prx2 Sm inh
CCOc1ccc2[nH]c(C)c(CN(C)C)c(=O)c2c1 | -3% | -3% | ? | /
Cc1cc(C)n(-c2nc3ccccc3nc2N2CCN(S(=O)(=O)c3ccc(F)c(C)c3)CC2)n1 | -2% | 72% | 15% | >57
O=C(Nc1nccs1)C1CCCN(S(=O)(=O)c2cccnc2)C1 (configuration not stated) | 12% | 4µM*[single pt active] | 0% | >57
Cc1nn(-c2nc3ccccc3s2)c(C)c1Oc1ccccc1O | -5% | -24% | 10µM* | >57
CO[C@]1(NC(=O)Cc2cccs2)C(=O)N2C(C(=O)O)=C(COC(N)=O)CS[C@H]21 | 5µM* | 5µM* | 5µM* | >26
O=C(O)CCSc1ncnc2nc[nH]c12 | -4%[5.75 µM] | 2%[5.75 µM] | -8%[8 µM] | >57
O=C(O)[C@@H]1[C@@H](C(=O)Nc2ncccn2)[C@@H]2C=C[C@@H]1O2 | -5%[5.75 µM] | 8%[5.75 µM] | -4%[8 µM] | >57
COc1cccc(CNC(=O)Nc2cccs2)c1 | -1% | 13µM* | ? | >57
CC(C)(C)OC(=O)N[C@@H](Cc1ccccc1)c1nnc(S(=O)(=O)Cc2ccccc2)o1 | 13µM* | 3.2µM* | 7.9µM* | /
CCOC(=O)N1CCC(NC(=O)c2ccc3snnc3c2)CC1 | 14% | 4µM*[single pt active] | 1% | >57
CC(C)=CCc1c2c(c3occ(-c4ccc(O)c(O)c4)c(=O)c3c1O)C=CC(C)(C)O2 | -3%[5.75 µM] | 4µM*[single pt active] | ? | >57
CCCCCCCCCCCCCCCCOC[C@@H](COCC(F)(F)F)OP(=O)(O)OCO | -10% | 169% | ? | >57
CCCn1c(Nc2nc3ccccc3n2C)nc2ccccc21 | -4% | -13% | 6.3µM* | >57
COc1cccc2cc3c(=O)n(-c4ccccc4)nc-3oc12 | 11% | 3.2µM*[single pt active] | 7% | >57
CCN1C(C)=C(C(=O)OC)C(c2ccccc2)N2C(=O)[C@@]3(C(=O)OC)O[C@@]12C1C(=O)N(C)C(=O)C13 (some centres not stated) | / | / | -10%[8 µM] | /
CCc1ccc(NC(=O)NCCN2CCc3ccccc3C2)cc1 | -2% | 13% | -22% | >57
NC(=O)c1cn(-c2ccccc2)nc1-c1cccnc1 | -2% | -3% | 11% | >57
COc1ccc(Br)cc1C1CC(=O)N2CN(Cc3ccccc3)CSC2=C1C#N (configuration not stated) | 9% | 2µM* | ? | >57
O=[N+]([O-])c1ccc(NCCO)c(OCCO)c1 | 7% | 0% | 0% | /
CN(C)CN1CSC(=S)N(CN(C)C)C1 | -6%[5.75 µM] | -13%[5.75 µM] | -1%[8 µM] | >57
CC(=O)OC1=CC2=CC[C@H]3[C@H]4CCC(=O)[C@@]4(C)CC(=O)[C@]3(S)[C@]2(C)CC1 | -1%[5.75 µM] | 14%[5.75 µM] | -2%[8 µM] | >57
O=C1OC2(c3ccc(O)cc3Oc3cc(O)ccc32)c2c1c(-c1ccccc1)c(-c1ccccc1)c(-c1ccccc1)c2-c1ccccc1 | -5%[5.75 µM] | 2.5µM* | ? | >57
COC(=O)c1cccc(C(=O)Nc2ccc(C)cc2)n1 | -4% | 23% | 5µM* | >57
Cc1ccccc1NC(=O)c1ocnc1C | 13% | 4µM*[single pt active] | 6% | >57
CCC(C)[C@@H](NC(=O)OC(C)(C)C)c1nnc(S(=O)(=O)Cc2cccc(C)c2)o1 (some centres not stated) | 4µM* | 7.9µM* | ? | >57
SMILES | AmpC det inh | AmpC nodet inh | Anthrax LT inh | Prx2 Sm inh
C[C@@]12CC[C@H]3[C@H](CC=C4C[C@@H](O)CC[C@@]43C)[C@@H]1CC[C@@H]2N(CCO)CCO | 0%[5.75 µM] | 5%[5.75 µM] | ? | >57
COCCCNC(=O)c1ccc(Cn2c(=O)[nH]c3ccccc3c2=O)cc1 | 14% | 4µM*[single pt active] | ? | >57
NC(=O)CN1CCN(C(=O)Nc2ccccc2)CC1 | 15% | 4µM*[single pt active] | -11% | >57
O=C(Nc1nccs1)C1CCN(S(=O)(=O)c2cccnc2)CC1 | 10% | -6% | 0% | >57
CO[C@]1(NC(=O)CSCC#N)C(=O)N2C(C(=O)O)=C(CSc3nnnn3C)CS[C@H]21 | ? | 7.9µM*![single pt active] | ? | >57
O=C1c2ccccc2S(=O)(=O)N1CC(O)COc1ccc(Br)cc1 (configuration not stated) | 6% | 13% | -25% | /
CN(C)[C@@H]1C(=O)C(C(N)=O)=C(O)[C@]2(O)C(=O)C3=C(O)c4c(O)cccc4[C@@](C)(O)[C@@H]3C[C@@H]12 | -3% | -3% | ? | >57
COc1cccc(C(=O)Nc2ccc(C)cc2)c1 | 2% | -15% | -17% | >57
COc1ccc(CC(=O)Nc2cccc(-c3nnc(-c4ccccc4)o3)c2)cc1OC | -3% | 62% | 10µM* | >57
COc1cccc(-n2c(Cc3cc(=O)[nH]c(=O)[nH]3)nnc2SCc2cccnc2)c1 | 14% | 4µM*[single pt active] | -1% | >57
COc1nc(Nc2cccc(C(F)(F)F)c2)nc(OC)n1 | 8% | -13% | -21% | >57
Cn1c(C(=O)NCC2CCCO2)cc2c(=O)n(C)c3ccccc3c21 (configuration not stated) | 12% | 4µM*[single pt active] | 5% | >57
O=C(Nc1cnn(Cc2ccc(F)cc2)c1)c1cc(-c2cccs2)on1 | -3% | 13µM*[single pt active] | 0% | >57
CCC(C)NC(=O)CS(=O)Cc1nc(-c2cccc(OC)c2)oc1C (configuration not stated) | 12% | 4µM*[single pt active] | -5% | >57
CC1=C(\C=C/C(C)=C/C=C\C(C)=C\C(=O)Nc2ccc(O)cc2)C(C)(C)CCC1 | 1% | 6% | -8% | >57
CN(CCNC(=O)c1cc2c(=O)n(C)c3ccccc3c2n1C)Cc1ccccc1 | 6% | 120% | 3.2µM* | >57
Cc1cc(C)nc(SCC(=O)c2ccc(O)cc2O)n1 | 14% | 4µM*[single pt active] | -3% | >57
CCN(CC)COC(=S)S | -3%[5.75 µM] | 2%[5.75 µM] | 11%[8 µM] | >57
Cc1cc(C(=O)OCC(=O)Nc2cc(C)on2)c2ccccc2n1 | -2% | -3% | -12% | >57
NC(CSS(=O)(=O)O)=N[C@@H]1C[C@H]2CC[C@@H]1C2 | 0%[5.75 µM] | 3%[5.75 µM] | ? | >57
CCCN(CCC)CCNC(=O)c1cc2c(=O)n(C)c3ccccc3c2n1C | 13% | 30% | 4µM* | >57
CC[N+](CC)(CC)CCOc1cccc(OCC[N+](CC)(CC)CC)c1OCC[N+](CC)(CC)CC | -5%[12.8 µM] | 13µM*! | -4%[3.58 µM] | ?
N[C@H](Cn1ccc(=O)[nH]c1=O)C(=O)O | -4% | 7% | -4% | >57
Cc1ccc2c(CC(=O)Nc3sccc3C(N)=O)coc2c1 | -2% | 13µM*[single pt active] | -12% | >57
OC[C@@H]1O[C@H](O)[C@@H](Cl)[C@H](O)[C@@H]1O | -2% | 6% | 3% | >57

High-throughput results from PubChem BioAssay.
